S1P2 antag: human S1P2 receptor antagonists, primary screen, cell-based; Sphingosine 1-phosphate receptor 2 (Homo sapiens), O95136; cell-based S1P2 antagonist assay, inhibition at 5 uM; inhibition, % at 5 µM; 0.21% of 97,000 active; in the data active means inhibition above about 45%;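 further: CRE beta-lactamase reporter cells expressing human S1P2 stimulated with S1P; 0% = agonist at EC80 alone and 100% = agonist plus reference antagonist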
Target sequence (O95136 whole entry, looked up): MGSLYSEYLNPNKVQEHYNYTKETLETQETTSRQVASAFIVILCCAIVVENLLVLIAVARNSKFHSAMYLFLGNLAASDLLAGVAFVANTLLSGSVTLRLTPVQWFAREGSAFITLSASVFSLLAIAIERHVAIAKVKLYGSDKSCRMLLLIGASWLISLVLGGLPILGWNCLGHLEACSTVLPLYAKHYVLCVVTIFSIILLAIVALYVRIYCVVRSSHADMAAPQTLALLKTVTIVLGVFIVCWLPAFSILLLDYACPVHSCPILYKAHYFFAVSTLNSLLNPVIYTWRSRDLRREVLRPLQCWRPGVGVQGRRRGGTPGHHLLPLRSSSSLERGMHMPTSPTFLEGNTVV
GALR2 blocker: GALR2 antagonists in receptor-expressing cells, primary screen; Galanin receptor type 2 (Homo sapiens), O43603; antagonist mode; inhibition, % at 4 µM; 0.39% of 140,000 active; AID 828, 2007; in the data active means inhibition above about 27%;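 further: cells stimulated with galanin 1-16 at roughly its EC80; 0% = agonist challenge control and 100% = basal control without agonist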
S1P2 agonist: S1P2 receptor agonists, primary screen, cell-based. S1P2-expressing cell line, agonist reporter read-out. activation, % at 4.5 µM. 0.46% of 97,000 active. AID 729, 2007; in the data active means activation above about 16%;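 further: 0% = vehicle low control and 100% = maximal reference agonist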
GALR2 agonist: GALR2 receptor agonists, primary screen, cell-based. GALR2-expressing cells, agonist activation read-out. 0.48% of 140,000 active. AID 803, 2007. activation, % (concentration not given with the values); in the data active means activation above about 5%, passing the limit was not always enough;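 further: 0% = vehicle buffer wells and 100% = reference agonist at full effect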
GALR2 agon conf: GALR2 agonists, retest of hits, confirmation, cell-based; activation, % at 5.6 µM; shares compounds with GALR2 agonist; 10% of 460 active; GALR2-expressing cells, agonist activation; in the data active means activation above about 8.4%;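 further: 0% = buffer-only vehicle wells and 100% = full reference agonist response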
BLA act counter: activators of NFAT-driven beta-lactamase reporter, confirmation, counter-screen for GALR2 agonist project, CHO NFAT-bla cells, FRET readout. beta-lactamase FRET activation. activation, % at 5.6 µM. shares compounds with GALR2 agonist. AID 865, 2007. 10% of 460 active;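 active means activation above the screen-wide mean activation plus 3 SD, cut at about 8% in these data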;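 further: 0% = DMSO with PBS wells and 100% = thapsigargin positive control wells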
Starred values were filed as active, the others as inactive; nt = not tested or not shown. Most compounds without a hit are left out; they make up all but 1.2% or so of the library.

SMILES | S1P2 antag | GALR2 blocker | S1P2 agonist | GALR2 agonist | GALR2 agon conf | BLA act counter
O=C(Nc1ccc(-c2nc3ccc(NC(=O)c4cccs4)cc3[nH]2)cc1)c1cccs1 | 1.0 | 28.5* | -4.0 | 3.7 | nt | nt
O=C(Nc1ccc(Cl)c(Cl)c1)OCCNC(=O)c1cccc(Cl)c1 | 5.8 | 4.8 | -13.1 | -3.0 | nt | nt
Cc1cccc(NC(=O)C2CCCN(S(=O)(=O)c3cccc4nsnc34)C2)n1 (configuration not stated) | 10.8 | -9.5 | -1.4 | 10.6* | -0.8 | -1.0
C=CCNC(=O)/C(C#N)=C/c1cn(-c2ccccc2)nc1-c1cccs1 | nt | 9.5 | nt | 13.5* | 10.9* | 4.9
CC(=O)c1cc(C)ccc1OC(=O)c1ccco1 | 11.1 | 5.6 | -1.5 | 11.1* | -0.7 | 1.7
CCc1ccc(NC(=O)CSc2nnc(CC)c(CC)n2)cc1 | -32.5 | -6.7 | -1.7 | 22.1* | -1.3 | -4.0
CCN(CC)c1ccc2cc(C(N)=O)c(=O)oc2c1 | -7.4 | -5.5 | 20.5* | 1.2 | nt | nt
O=C(NC1CCCCC1)C(c1ccc(Cl)cc1)N1CCC2(CC1)OCCO2 (configuration not stated) | 0.3 | -9.2 | -2.3 | 10.8* | -1.1 | -3.2
Cc1[nH]nc(SCC(=O)NCc2ccc(Cl)cc2)c1[N+](=O)[O-] | nt | -5.9 | nt | 1.6 | nt | nt
CC(=O)N1N=C(c2ccc(C)cc2)OC1c1ccc(C)cc1 (configuration not stated) | -6.4 | -7.6 | -3.4 | 76.9* | -0.7 | 0.0
COc1ccc(NC(=O)c2ccccc2F)cc1Cl | -2.7 | 10.5 | -0.2 | 14.6* | -0.6 | -2.4
CC(C)(C)OC(=O)N[C@@H](Cc1ccccc1)c1nnc(S(=O)(=O)Cc2ccccc2)o1 | 12.5 | 35.2* | -4.4 | 2.1 | nt | nt
Cc1ccc(NC(=O)/C(=C/c2ccco2)c2ccccc2)c(C)c1 | -0.6 | -4.9 | -5.3 | 90.9* | -0.8 | -1.8
N#CC1(C#N)C2=C(CCCC2)NC(c2ccccc2)C1(C#N)C#N (configuration not stated) | 16.1 | 12.2 | 0.2 | -2.5 | nt | nt
c1ccc(N2CCN(Cc3cn4cccnc4n3)CC2)cc1 | 6.6 | -7.5 | -3.1 | 0.1 | nt | nt
CCSc1nnc(-c2cccnc2)n1-c1ccc(C)c(Cl)c1 | -6.4 | -32.2 | -3.4 | 8.9 | 0.0 | -0.2
COc1ccc(-c2cc(-c3ccccc3)c(C#N)c(S(C)=O)n2)cc1 (configuration not stated) | 6.7 | 8.8 | 10.0 | 26.9* | 6.7 | 16.6*
COC(=O)c1cc2c(ccn2-c2ccc(F)cc2)n1CC(C)C | 4.6 | -26.4 | -4.0 | 8.8* | 2.9 | 5.9
COc1ccccc1-c1cc(C(F)(F)F)nc(S(=O)(=O)CCCC(=O)N2CCOCC2)n1 | -49.4 | 3.9 | -3.2 | 10.6 | 0.9 | 7.1
CCOc1cccc(NC(=O)Cc2cccs2)c1 | nt | -6.7 | nt | -0.2 | nt | nt
Cn1c(=O)c(C(=O)CN2CCOCC2)c(N)n(Cc2ccccc2)c1=O | 10.0 | 0.5 | -2.3 | -1.8 | nt | nt
Nc1nc(SCC(=O)NCCC(c2ccccc2)c2ccccc2)n[nH]1 | 4.5 | -5.3 | -5.2 | -2.4 | nt | nt
Cc1ccc(CN2C(=O)N/C(=C\c3ccc(N4CCOCC4)cc3)C2=O)cc1 | nt | 11.7 | nt | 8.7* | 3.9 | 8.0
O=C(Nc1cccc(C(F)(F)F)c1)c1cc(-c2ccc(F)cc2)on1 | 5.9 | 1.2 | -6.7 | 8.6 | 0.4 | -1.7
O=C(Cn1c2ccccc2c(=O)c2ccccc21)Nc1ccccc1F | nt | 0.5 | nt | 14.9* | 3.2 | 8.1
SMILES | S1P2 antag | GALR2 blocker | S1P2 agonist | GALR2 agonist | GALR2 agon conf | BLA act counter
CC(C)P(=O)(Cc1cccc(C#N)c1)C(C)C | 18.3 | 5.0 | -4.7 | -1.3 | nt | nt
Cc1ccc(S(=O)(=O)Cn2nnnc2C(c2ccccc2)N2CCN(c3ccccc3)CC2)cc1 (configuration not stated) | -2.4 | 18.1 | -10.8 | 29.2* | -0.8 | -3.5
CN1CCN(C(=S)NC(=O)/C=C/c2cccc3ccccc23)CC1 | -6.3 | 10.8 | -1.5 | 21.9* | -0.5 | -3.6
CNc1c([N+](=O)[O-])ncn1C | -5.2 | 2.4 | -2.3 | -3.8 | nt | nt
COc1ccc2[nH]c3c(c2c1)CCn1c-3nc2ccccc2c1=O | nt | 10.9 | nt | 8.7* | 0.3 | -1.1
Cc1ccc(S(=O)(=O)Nc2cccc3cccnc23)cc1 | -13.7 | 8.4 | -4.0 | 0.2 | nt | nt
CC1=C(C)C(=O)N(c2ccccn2)C1=O | 18.7 | 1.6 | -11.8 | 1.0 | nt | nt
O=C1CCC/C(=N/NC(=O)C2CCN(S(=O)(=O)c3cccs3)CC2)C1 | nt | 9.0 | nt | -1.2 | nt | nt
O=C(O)CN1C(=O)C2(OCCCO2)c2ccccc21 | -20.0 | -3.7 | -3.0 | 8.3 | -0.2 | -1.7
Cn1c(SCC(=O)N2CCOCC2)nc(O)cc1=O | 7.8 | 2.0 | -5.7 | -1.2 | nt | nt
O=S(=O)(c1cccc2ccccc12)n1nnc2ccccc21 | -14.1 | -13.9 | -3.7 | 93.9* | -0.9 | -2.3
Cn1c(=O)[nH]c(=O)c2c1nc(N1CCNCC1)n2Cc1cccc2ccccc12 | -5.7 | 5.3 | -4.0 | 15.1* | -0.3 | -1.4
COc1ccc2c(c1OC)C(=O)N1N=C(c3ccc(Cl)cc3)CC21 (configuration not stated) | nt | -4.5 | nt | -0.5 | nt | nt
Cc1sc(N/N=C/c2cccs2)nc1-c1ccccc1 | nt | 11.2 | nt | -1.4 | nt | nt
CCOC(=O)/C(C#N)=C(\N)C(C)C(=O)Nc1ccccn1 (configuration not stated) | 14.5 | 2.1 | -12.0 | -2.1 | nt | nt
CC(C)(C)c1cc(CCC(=O)NNC(=S)NC(=O)c2ccccc2)cc(C(C)(C)C)c1O | nt | -5.3 | nt | 35.3* | 37.2* | 29.2*
CCC(=O)N(CCCN(C)C)c1nc(-c2cc(OC)ccc2OC)cs1 | 2.9 | 6.5 | -4.5 | -0.8 | nt | nt
COc1ccc(CN(C)Cc2ccccc2)c(OC)c1OC | nt | 16.1 | nt | -1.0 | nt | nt
CN(C)c1ccc(/C=C2/SC(=O)N(CCN=C3NS(=O)(=O)c4ccccc43)C2=O)cc1 | nt | 7.7 | nt | 12.7* | 5.0 | -1.8
CC(C)c1nc(SCC(=O)c2ccccc2)c2c(=O)n(C)c(=O)n(C)c2n1 | 4.6 | -5.2 | -4.9 | -1.5 | nt | nt
Cc1ccc(OCC(=O)N/N=C/C=C/c2ccco2)cc1C | nt | -0.6 | nt | 0.0 | nt | nt
Cc1ccc(C)c2c3c([nH]c12)-c1nonc1CC3 | 4.0 | -6.3 | -3.4 | -1.5 | nt | nt

Screening data deposited in PubChem BioAssay by The Scripps Research Institute Molecular Screening Center.
